# Assay outcomes (PubChem)
# The list is not random: actives were taken first. Their share in the collection is about 32%.
# CYP2C19 inh = inhibitors of human CYP2C19; P33261; CYP2C19 Supersomes, luciferin-H EGE luminescence, 30 min; inhibition, % at 5 µM; hit rate 21% among 96,000; AID 778;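 active = CYP2C19 inhibition above a set limit at 5 µM in the primary screen, cut at about 50% in these data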;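 note: plate controls were negative control wells for no effect and 2.5 mM tranylcypromine positive control for full effect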
# PostGolgi ctrl = yeast control strain growth, post-Golgi counter-screen. efflux-deficient yeast background strain, growth absorbance A615, 16 h. inhibition, % at 10 µM. hit rate 5% among 98,000. AID 738
# CYP2C9 act = activators of human CYP2C9. recombinant CYP2C9, luciferin-H conversion, luminescence; hits give high values; factor 1 = untreated enzyme, 0 = blocked. activation factor at 5 µM. hit rate 1.4% among 96,000;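 active = activation factor of 2 or more for CYP2C9 at a 5 µM dose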;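 note: 0 = sulfaphenazole-blocked wells and 1 = vehicle-only wells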
# Target sequence (P11712 whole entry, looked up): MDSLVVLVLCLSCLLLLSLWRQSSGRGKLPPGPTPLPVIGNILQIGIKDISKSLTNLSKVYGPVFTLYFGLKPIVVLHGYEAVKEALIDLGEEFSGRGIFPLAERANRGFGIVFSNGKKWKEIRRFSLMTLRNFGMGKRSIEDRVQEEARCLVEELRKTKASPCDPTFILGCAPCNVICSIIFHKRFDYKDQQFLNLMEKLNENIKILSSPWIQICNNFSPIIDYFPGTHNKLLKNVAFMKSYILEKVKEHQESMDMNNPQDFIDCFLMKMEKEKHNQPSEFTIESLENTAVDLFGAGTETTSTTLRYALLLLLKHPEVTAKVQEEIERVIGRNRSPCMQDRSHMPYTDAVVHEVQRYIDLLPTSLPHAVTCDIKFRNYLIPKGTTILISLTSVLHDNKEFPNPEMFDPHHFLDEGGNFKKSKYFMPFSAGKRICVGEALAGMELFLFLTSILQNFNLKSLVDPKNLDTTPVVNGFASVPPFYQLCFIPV
# CYP2C9 inh = blocks human cytochrome P450 2C9; inhibition, % at 5 µM; hit rate 20% among 96,000; CYP2C9 Supersomes, luciferin-H conversion, luminescence; AID 777;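 active = blocking of liver enzyme CYP2C9 beyond about 50% at 5 µM, limit read from the data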
# PostGolgi yeast = growth inhibition of a yeast mutant, post-Golgi transport screen. hit rate 0.9% among 98,000. post-Golgi transport phenotypic cell assay. AID 739. inhibition, % at 10 µM;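 note: yeast cells grown in 1536-well plates; yeast grown about 18 h at 30C before absorbance read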
# CYP2C19 act = activators of human cytochrome P450 2C19. P33261. recombinant CYP2C19, luciferin-H EGE luminescence; hits give high values; 0 = fully inhibited enzyme, 1 = untreated enzyme. activation factor at 5 µM. 96,000 tested, under 10 active. AID 1025;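 active = activation factor of at least 2 at 5 µM in the primary screen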;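 note: 0 = wells with 2.5 mM tranylcypromine and 1 = vehicle-only wells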
# Active calls of the source: *; . = no result given. Cut-off read from the data, not from the text of the source, unless noted: active = inhibition above about 30%; inactive = the rest.
SMILES,CYP2C19 inh,PostGolgi ctrl,CYP2C9 act,CYP2C9 inh,PostGolgi yeast,CYP2C19 act
O=C(CCS(=O)(=O)c1ccc(Br)cc1)N1CCN(c2ccccc2Cl)CC1,71*,8,1,-2,3,0.3
COc1ccc(C(=O)Nc2cccc(N(C)S(C)(=O)=O)c2)cc1OC,34,-5,0.8,24,4,0.7
CC(=O)NC(CCS(C)(=O)=O)C(=O)N1CCc2ccccc21 (centres undefined),-7,-4,1.1,-10,18,1.1
CCN=C1SC(CC(=O)Nc2ccccc2OCC)C(=O)N1CC (centres undefined),76*,8,1.4,-36,16,0.2
COC(=O)c1cc(Br)c(=O)n(Cc2cccnc2)c1,21,0,0.8,16,-6,0.8
COc1ccccc1CNC(=O)c1ccc(CS(=O)(=O)c2ccccc2OC)o1,22,2,0.5,52*,-1,0.8
CCn1ncc(Br)c1C(=O)Nc1ccc(C(=O)OC(C)C)cc1,7,5,0.9,8,-7,0.9
O=C(Nc1ncc(Br)s1)C1CCCN1S(=O)(=O)c1cccc2cccnc12 (centres undefined),14,4,0.6,40,27,0.9
CC(C)c1ccc(NC(=O)COc2nnc(-c3cccs3)c(-c3cccs3)n2)cc1,80*,9,0.1,86*,-5,0.2
Cc1ccc(C(=O)N(Cc2nc(-c3ccc(C)cc3)no2)C(C)C)cc1,12,8,0.9,6,0,0.9
Cc1cccc(N(CC(=O)NC2CCCC2)C(=O)c2cc3cc4cccc(C)c4nc3s2)c1C,34,2,0.1,90*,-4,0.7
c1ccc(OCCSc2nnnn2C2CCCCC2)cc1,68*,.,0.2,82*,.,0.3
Cc1cc2cc(CN(Cc3ccc4c(c3)OCO4)C(=O)c3ccco3)c(=O)[nH]c2cc1C,16,-2,0.5,45,0,0.8
Cc1c(C(=O)NCc2ccc(F)cc2)c(-c2ccccc2)nn1-c1ccccc1,29,14,0.6,38,-6,0.7
CCn1c2ccccc2c2nnc(SCC(=O)Nc3ccc4c(c3)OCO4)nc21,-1,-7,0.8,18,17,1
C=CCn1c(SCc2ccc(OC)cc2)nnc1-c1cccnc1,77*,-2,0.5,46,8,0.2
O=C(Cc1ccc(Cl)cc1)Nc1cccc(-c2nnc(-c3ccco3)o2)c1,80*,4,0.2,78*,1,0.2
COc1cccc(SCc2noc(C(=O)NC(C)C)c2C(=O)O)c1,11,16,0.4,61*,-3,0.9
Clc1ccc(OCc2nc(-c3ccncc3)no2)c(Cl)c1,96*,37*,0.1,95*,44*,0
COc1ccccc1C(=O)Nc1cccc(NC(C)=O)c1,16,1,1,-1,-3,0.8
Cc1ccc(C(=O)CC(=O)c2cc(Cl)ccc2O)cc1,4,33*,0.8,19,4,1
CC(=O)NC(Cc1c[nH]c2ccccc12)C(=O)OCC(=O)Nc1cc(C)on1 (centres undefined),87*,12,0.2,84*,15,0.1
COc1cccc2c(=O)n(CC(=O)Nc3ccc(F)cc3)ccc12,5,-2,1,-4,8,1
Cn1c(=O)c2c(-c3ccccc3)n(C3CCCCC3)cc2n(C)c1=O,-1,-2,0.6,44,-22,1
CCOC(=O)c1ccc(NC(=O)CSc2nnc(CNc3ccc(OC)cc3)n2C)cc1,27,10,0.7,27,9,0.7
CC(C)OC(=O)/C(=C\C=C\c1ccccc1)NC(=O)c1ccccc1,9,-9,0.9,9,-10,0.9
NC(=O)CSc1oc(-c2ccc(F)cc2)nc1S(=O)(=O)c1ccccc1,85*,9,0.6,38,-4,0.1
CC(C)(C)NC(=O)C(=O)N/N=C/c1cccs1,10,-4,0.7,33,-9,0.9
Cc1nc(SCC(C)C)[nH]c(=O)c1Cc1ccccc1,59*,19,1.1,-7,2,0.4
CCOC(=O)N1CCN(C(=O)c2cc(-c3ccc(OCC)cc3)nc3ccccc23)CC1,16,11,0.2,76*,7,0.8
